SMILES strings stand for the structures. Results filed as inconclusive are left out. Entries that show only a call come without a potency. Values without a mark were called inactive. Activity calls are given as the source filed them. Calls follow the shape of the dose curve; as a rule, active = well fitted curve in the direction sought with a large enough effect; inconclusive = small, poorly fitted or top-dose-only effect, or another doubt; inactive = no such curve, though single readings can be large; an effect the other way counts as inactive or inconclusive.

One experiment is described as follows: Counterscreen qHTS for small molecule stabilizers of the endoplasmic reticulum resident proteome: GLuc-NoTag assay (AID 1508627).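 Also: SH-SY5Y cells given compound then 100 nM thapsigargin to empty ER calcium.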 The conditions noted are these: Gaussia luciferase NoTag secretion counterscreen, luminescence, thapsigargin 100 nM for final 4 h; series mostly up to 76.4 µM; activity change, negative = inhibition: at the top concentration. Summed up: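 Luminescence of Gaussia luciferase secreted into the medium (coelenterazine, 0.07x final, unlysed cells) was the read-out. Human SH-SY5Y neuroblastoma cells constitutively secreting untagged GLuc received compound for 19 h, then 100 nM thapsigargin for 4 h.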
On the technique in general: The purpose of a counterscreen is to sort out artefacts and off-target activity.
Take `OC(CCN1CCCCC1)(c1ccccc1)C1CC2C=CC1C2` (configuration not stated): the Potency result was “inactive”.
Turning to `Nc1nc2c(ncn2COCCO)c(=O)[nH]1`, the “activity change, negative = inhibition” value is 16.1%.
With `Oc1ccc(C2CNCCc3c2cc(O)c(O)c3Cl)cc1` (configuration not stated), the “activity change, negative = inhibition” value is -30.7%.
The same measure, in the same setting: to `Cc1ccccc1C(OCCN(C)C)c1ccccc1` (configuration not stated) belongs 12.9%; to `Cc1[nH]c(=O)c(C#N)cc1-c1ccc2nccn2c1`, 14.2%.

The nature of the next experiment: Cell Viability qHTS for small molecule stabilizers of the endoplasmic reticulum resident proteome (AID 1508629).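 Also: compound exposure about 46 h in total before the viability read.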 The conditions noted are these: cell viability counter-screen, 100 nM thapsigargin for final 4 h. An excerpt: Assay Provider: Brandon K. Harvey Ph.D.
National Institute on Drug Abuse, National Institutes of Health, Baltimore, MD
Endoplasmic reticulum (ER) dysregulation is associated with human pathologies including neurodegenerative, cardiovascular, muscular, and diabetic conditions. Maintenance of ER calcium is critical for functions of the ER and its depletion can lead to loss of ER resident proteins, in a process termed exodosis. Therapeutic compounds capable of attenuating the redistribution of ER proteins under pathological conditions may slow or stop disease progression. To identify such compounds, we performed a quantitative high-throughput screen (qHTS) using the SERCaMP assay, which monitors secretion of ER resident proteins triggered by calcium depletion.
SERCaMP was initially developed as a reporter of ER calcium homeostasis using a Gaussia luciferase with a modified signal peptide and carboxy-terminus (GLuc-SERCaMP), modifications that confer secretion of the reporter in response to ER calcium depletion (Henderson et al., 2014). The assay was used to screen 9,501 compounds, including a collection of drugs approved by the FDA (US), EMA (EU), NHI (Japan), and HC (Canada) regulatory agencies (Huang et al., 2011). Since the SERCaMP reporter reflects the exodosis phenomenon (Trychta et al., 2018a), compounds identified in the screen have the potential to prevent exodosis by different mechanisms such as stabilizing ER calcium or augmenting ERS retrieval.
1. Henderson, M.J., Wires, E.S., Trychta, K.A., Richie, C.T., and Harvey, B.K. (2014). SERCaMP: a carboxy-terminal protein modification that enables monitoring of ER calcium homeostasis. Mol Biol Cell 25, 2828-2839.
2. Huang, R., Southall, N., Wang, Y., Yasgar, A., Shinn, P., Jadhav, A., Nguyen, D.T., and Austin, C.P. (2011). The NCGC pharmaceutical collection: a comprehensive resource of clinically approved drugs enabling repurposing and chemical genomics. Sci Transl Med 3, 80ps16.
3. Trychta, K.A., Back, S., Henderson, M.J., and Harvey, B.K. (2018a). KDEL Receptors Are Differentially Regulated to Maintain the ER Proteome under Calcium Deficiency. Cell Rep 25, 1829-1840 e1826.
SEQUENCE No. (1, 2, 3, etc.); […] (e.g., Cells, Incubation, Reagent, etc.); VALUE and DESCRIPTION.
1; Reagent; 5 uL; 1000 SH-SY5Y cells per wells
3; Compound; 23 nL; Control inhibitor / compound library
5; Reagent; 100 nM; Thapsigargin
7; Reagent; 5 uL; CellTiter-Glo (Promega)
8; Time; 10 min; room temperature
9; Detection; Luminescence; ViewLux imaging system
NOTES (numbers refer to sequence above)
1; SH-SY5Y human neuroblastoma cells stably expressing GLuc-SERCaMP (SH-SY5Y-GLuc-ASARTDL) cells were seeded in 1,536 well white tissue culture treated plates (Corning, Cat# 7464) in DMEM-high glucose-sodium pyruvate (ThermoFisher Scientific, Cat #10569) supplemented with 10% bovine growth serum (Hyclone), 10 U/ml penicillin (Gibco), 10 ug/ml streptomycin (Gibco), and 20 mM HEPES.
2; Assay plates were incubated for 5 hr at 37C in a humidified incubator containing 5% CO2.
3; qHTS libraries (23 nl, final concentrations of 1.53 uM, 7.67 uM, 38.3 uM) or controls (neutral control: DMSO, positive control: dantrolene) were added using a Kalypsis pin-tool Robotic System equipped with 1536 pinheads.
4; Cells were then incubated for 42 hours at 37C, 5% CO2.
5; Thapsigargin was added at 100 nM to deplete ER calcium stores.
6; Cells were incubated for 4 hr (37C, 5% CO2).
7; Cell viability was measured using the CellTiter-Glo Luminescent Cell Viability Assay (Promega). Briefly, an equal volume of reagent was added to each well. Plates were rotated for 2 min.
8; Assay plates were incubated for 10 min at room temperature.
9; Luminescence was measured using a ViewLux CCD imaging system (Perkin Elmer) equipped with clear filters.
On to `OC(CCN1CCCCC1)(c1ccccc1)C1CC2C=CC1C2` (configuration not stated), for which the max response is 24.4%.
The same measure, in the same setting: to `Nc1nc2c(ncn2COCCO)c(=O)[nH]1` belongs 1.71%.
Regarding `Oc1ccc(C2CNCCc3c2cc(O)c(O)c3Cl)cc1` (configuration not stated), the max response is -10.9%.
Still for that read-out and setting: to `Cc1[nH]c(=O)c(C#N)cc1-c1ccc2nccn2c1` belongs 9.8%.

Another experiment can be described thus: Primary qHTS for small molecule stabilizers of the endoplasmic reticulum resident proteome: Secreted ER Calcium Modulated Protein (SERCaMP) assay (AID 1508630). Also: potency is read from the fitted curve at half-maximal effect. Particulars: SH-SY5Y GLuc-SERCaMP (Gaussia luciferase released on ER calcium loss) secretion, thapsigargin, luminescence; series mostly up to 38.4 µM; activity change, negative = inhibition: at the top concentration. Summed up: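 GLuc-SERCaMP-expressing SH-SY5Y cells, pretreated 16 h with compound, are challenged with thapsigargin to empty ER calcium stores; after 4 h, coelenterazine is added directly to the medium and luminescence is imaged.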
(qHTS replaces the single test concentration by a dilution series.)
With `C1COC(NC(C2CC2)C2CC2)=N1`, the Potency result was “inactive”.
The same measure, in the same setting: to `CCCc1nn(C)c2c(=O)[nH]c(-c3cc(S(=O)(=O)N4CCN(C)CC4)ccc3OCC)nc12` belongs “inactive”; to `CC(=O)Oc1ccccc1C(=O)O`, “inactive”; to `O=NN(CCCl)C(=O)NCCCl`, “inactive”.
Take `CCCCNc1cc(C(=O)O)cc(S(N)(=O)=O)c1Oc1ccccc1`: the Potency entry is “inactive”.
For `OC(CCN1CCCCC1)(c1ccccc1)C1CC2C=CC1C2` (configuration not stated), the Potency was 10 µM (active).
On the same count and under the same terms, the result for `Cn1cnc([N+](=O)[O-])c1Sc1ncnc2nc[nH]c12` reads “inactive”.
Take `O=C1CCC(N2C(=O)c3ccccc3C2=O)C(=O)N1` (configuration not stated): the “activity change, negative = inhibition” value was -29.7% [at 76.3 µM].
Same read-out and setting: to `Cc1cccc(-c2[nH]c(C(C)(C)C)nc2-c2ccc3nccnc3c2)n1` belongs -27.1%.
With `CCCC(CCC)C(=O)O`, the Potency entry was “inactive”.
With `Nc1nc2ccc(OC(F)(F)F)cc2s1`, the Potency entry is “inactive”.
In the case of `O=c1n(CCCN2CCN(c3cccc(Cl)c3)CC2)nc2ccccn12`, the Potency entry is “inactive”.
The same measure, in the same setting: the result for `Nc1nc2c(ncn2COCCO)c(=O)[nH]1` reads “inactive”; that for `Clc1cccc(Cl)c1NC1=NCCN1`, “inactive”.
`CCc1cncnc1N1CCN(Cc2nc3ccc(C(F)(F)F)cc3[nH]2)CC1`: the “activity change, negative = inhibition” value is 26.4%.
Turning to `O=C(O)CCc1ccc(NCc2cccc(Oc3ccccc3)c2)cc1`, the Potency entry is “inactive”.
Still for that read-out and setting: the result for `O=C1CCc2cc(OCCCCc3nnnn3C3CCCCC3)ccc2N1` reads “inactive”.
Take `Cc1oncc1C(=O)Nc1ccc(C(F)(F)F)cc1`: the Potency entry was “inactive”.
With `NNCCc1ccccc1`, the Potency entry is “inactive”.
In the case of `Oc1ccc(C2CNCCc3c2cc(O)c(O)c3Cl)cc1` (configuration not stated), the “activity change, negative = inhibition” value is 2.41%.
`Cc1cn[nH]c1`: the Potency result is “inactive”.
Still for that read-out and setting: the result for `CC(C)C[C@H](NC(=O)[C@@H](O)[C@H](N)Cc1ccccc1)C(=O)O` reads “inactive”.
As to `Cc1ccccc1C(OCCN(C)C)c1ccccc1` (configuration not stated), the “activity change, negative = inhibition” value was -8.26%.
Take `CCOC(=O)C1=C[C@]2(CC)CCCN3CCc4c(n1c1ccccc41)[C@@H]32`: the Potency entry was “inactive”.
With `Cc1[nH]c(=O)c(C#N)cc1-c1ccc2nccn2c1`, the “activity change, negative = inhibition” value is 214%.
With `Cc1[nH]c(=O)c(C#N)cc1-c1ccncc1`, the Potency result is “inactive”.
As for `O=c1[nH]cnc2[nH]ncc12`, the Potency result is “inactive”.
On the same count and under the same terms, to `Nc1ccc(S(=O)(=O)Nc2ccnn2-c2ccccc2)cc1` belongs “inactive”.
With `CCC(C)N(C)C(=O)c1cc2ccccc2c(-c2ccccc2Cl)n1` (configuration not stated), the Potency result was “inactive”.
As for `NC[C@H](O)c1ccc(O)c(O)c1`, the Potency entry was “inactive”.
For `NCCCC(N)(C(=O)O)C(F)F` (configuration not stated), the Potency entry is “inactive”.
For the compound `CC(C)NCC(O)COc1ccc(COCCOC(C)C)cc1` (configuration not stated), the Potency result was “inactive”.
Regarding `NS(=O)(=O)c1cc2c(cc1Cl)NC=NS2(=O)=O`, the “activity change, negative = inhibition” value was -12.1%.

The values are drawn from PubChem BioAssay (NCATS).
